Measurements published in ChEMBL document CHEMBL1961873, “Compounds: GSK PKIS; Assays: Nanosyn kinase panel” (2012).

Experiments:
[1] = molecular target: Casein kinase I isoform gamma-2 (Homo sapiens) (UniProt P78368); settings: at 1 µM
[2] = molecular target: Casein kinase I isoform gamma-3 (Homo sapiens) (UniProt Q9Y6M4); settings: at 0.1 µM
[3] = molecular target: Casein kinase I isoform gamma-3 (Homo sapiens) (UniProt Q9Y6M4); settings: at 1 µM
[4] = molecular target: Cyclin-dependent kinase 1 (Homo sapiens) (UniProt P06493); settings: at 0.1 µM
Chain of Cyclin-dependent kinase 1 (Homo sapiens) (P06493 whole entry, looked up): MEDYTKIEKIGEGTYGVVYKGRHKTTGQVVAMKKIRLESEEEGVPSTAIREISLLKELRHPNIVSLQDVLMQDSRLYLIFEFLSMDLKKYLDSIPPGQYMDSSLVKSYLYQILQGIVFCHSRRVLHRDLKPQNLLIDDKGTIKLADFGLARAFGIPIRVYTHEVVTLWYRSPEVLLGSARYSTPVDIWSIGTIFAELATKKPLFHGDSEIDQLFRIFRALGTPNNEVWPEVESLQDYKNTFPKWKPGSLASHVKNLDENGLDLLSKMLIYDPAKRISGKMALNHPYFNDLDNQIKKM

[5] = molecular target: Cyclin-dependent kinase 1 (Homo sapiens) (UniProt P06493); settings: at 1 µM
[6] = molecular target: Cyclin-dependent kinase 2 (Homo sapiens) (UniProt P24941); settings: at 0.1 µM
[7] = molecular target: Cyclin-dependent kinase 2 (Homo sapiens) (UniProt P24941); settings: at 1 µM
[8] = molecular target: Cyclin-dependent kinase 2 (Homo sapiens) (UniProt P24941); settings: at 0.1 µM; remark: listed apart in the source
[9] = molecular target: Cyclin-dependent kinase 2 (Homo sapiens) (UniProt P24941); settings: at 1 µM; remark: listed apart in the source
[10] = molecular target: CDK3/Cyclin E (Homo sapiens) (UniProt P24864+Q00526); settings: at 0.1 µM;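 note: reported percentages are mean inhibition values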
Chain of CDK3/Cyclin E (Homo sapiens) (P24864 whole entry, looked up): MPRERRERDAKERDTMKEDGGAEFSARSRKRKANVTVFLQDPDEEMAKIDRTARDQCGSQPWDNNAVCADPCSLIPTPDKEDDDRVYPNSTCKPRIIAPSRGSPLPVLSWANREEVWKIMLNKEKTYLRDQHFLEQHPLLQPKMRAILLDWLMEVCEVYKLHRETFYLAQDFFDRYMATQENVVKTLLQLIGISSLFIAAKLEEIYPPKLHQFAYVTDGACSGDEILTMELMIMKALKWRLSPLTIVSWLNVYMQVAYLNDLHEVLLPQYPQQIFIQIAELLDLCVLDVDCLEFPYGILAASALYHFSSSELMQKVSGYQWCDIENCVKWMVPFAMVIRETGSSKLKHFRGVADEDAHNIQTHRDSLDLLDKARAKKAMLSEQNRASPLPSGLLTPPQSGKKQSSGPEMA
Chain of CDK3/Cyclin E (Homo sapiens) (Q00526 whole entry, looked up): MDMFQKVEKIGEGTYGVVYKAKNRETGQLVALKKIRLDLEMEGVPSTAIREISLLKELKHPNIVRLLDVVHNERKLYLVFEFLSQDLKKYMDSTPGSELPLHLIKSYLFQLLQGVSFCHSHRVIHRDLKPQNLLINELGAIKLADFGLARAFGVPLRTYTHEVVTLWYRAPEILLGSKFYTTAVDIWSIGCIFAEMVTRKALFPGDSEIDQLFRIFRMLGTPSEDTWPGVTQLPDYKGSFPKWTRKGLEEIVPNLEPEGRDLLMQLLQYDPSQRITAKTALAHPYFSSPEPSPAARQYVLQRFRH

Chain of Casein kinase I isoform gamma-3 (Homo sapiens) (Q9Y6M4 whole entry, looked up, canonical isoform): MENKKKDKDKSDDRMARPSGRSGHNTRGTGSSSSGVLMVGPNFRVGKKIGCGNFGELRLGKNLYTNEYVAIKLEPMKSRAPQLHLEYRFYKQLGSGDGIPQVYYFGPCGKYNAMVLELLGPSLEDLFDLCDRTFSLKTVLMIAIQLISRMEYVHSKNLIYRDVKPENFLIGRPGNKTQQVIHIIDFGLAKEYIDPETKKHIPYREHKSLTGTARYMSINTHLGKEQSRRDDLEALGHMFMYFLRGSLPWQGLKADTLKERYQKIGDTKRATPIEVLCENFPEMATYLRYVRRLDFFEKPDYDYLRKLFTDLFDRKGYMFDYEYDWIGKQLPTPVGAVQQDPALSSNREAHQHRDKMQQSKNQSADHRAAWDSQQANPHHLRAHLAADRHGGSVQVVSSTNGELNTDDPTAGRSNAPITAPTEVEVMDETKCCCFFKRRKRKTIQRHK
Chain of Casein kinase I isoform gamma-2 (Homo sapiens) (P78368 whole entry, looked up, canonical isoform): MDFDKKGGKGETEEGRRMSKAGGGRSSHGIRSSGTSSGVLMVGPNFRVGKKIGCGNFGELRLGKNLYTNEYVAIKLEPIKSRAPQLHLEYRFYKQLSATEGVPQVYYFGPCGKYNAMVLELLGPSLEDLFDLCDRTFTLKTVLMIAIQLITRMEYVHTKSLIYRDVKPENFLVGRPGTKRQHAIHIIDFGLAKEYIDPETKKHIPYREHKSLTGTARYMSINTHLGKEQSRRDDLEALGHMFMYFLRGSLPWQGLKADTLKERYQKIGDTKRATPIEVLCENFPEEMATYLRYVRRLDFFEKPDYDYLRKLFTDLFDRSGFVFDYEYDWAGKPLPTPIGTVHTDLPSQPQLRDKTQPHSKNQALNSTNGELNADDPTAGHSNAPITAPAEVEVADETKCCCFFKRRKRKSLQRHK

Row | SMILES | inhibition [1] [%] | inhibition [2] [%] | inhibition [3] [%] | inhibition [4] [%] | inhibition [5] [%] | inhibition [6] [%] | inhibition [7] [%] | inhibition [8] [%] | inhibition [9] [%] | inhibition [10] [%]
1 | c1ccc(Cc2nc3ccc(Nc4ncnc5ccccc45)cc3[nH]2)cc1 | 8.66 | 3.41 | 5.53 | 3.12 | 4.29 | 2.89 | 7.78 | 6.18 | 8.1 | 4.46
2 | Cc1ccc(O)cc1Nc1ccnc2ccc(S(C)(=O)=O)cc12 | 6.1 | 3.71 | 9.28 | 1.72 | -1.86 | 2.82 | 4.49 | 4.22 | 4.92 | 2.71
3 | Cc1nc(-c2ccccc2)n2nc(NCCCN3CCOCC3)ncc12 | 2.19 | 1.6 | 1.78 | 1.76 | 2.4 | 2.24 | 2.48 | 2.24 | 4.68 | -1.66
4 | NS(=O)(=O)c1ccc(NC=C2C(=O)Nc3ccc4ncsc4c32)cc1 | 19.5 | 6.11 | 26.3 | 40.7 | 69.5 | 89.1 | 109 | 74.3 | 76.7 | 69.4
5 | COc1cc2ncnc(Nc3ccc(C)c(O)c3)c2cc1OC | 4.75 | 1.97 | 4.02 | 0.59 | 4.09 | 1.34 | 1.09 | 4.69 | 6.24 | 4.08
6 | COC(=O)Nc1nc2cc(Oc3ccc(NC(=O)Nc4cccc(Br)c4)cc3)ccc2[nH]1 | 1.6 | -0.42 | 1.82 | 1.34 | 2.26 | 3.2 | -0.87 | 1.48 | 2.15 | 2.04
7 | Cc1ccc2c(-c3ccnc(Nc4ccc5c(c4)OCCO5)n3)c(-c3ccc(C(F)(F)F)cc3)nn2n1 | 1.66 | 1.42 | 1.29 | 1.21 | 2.01 | -0.16 | 2.09 | 0.31 | 1.68 | -0.58
8 | COc1cccc(-n2nc(C)c3c(N/N=C(\C)c4ccncc4)ncnc32)c1 | 0.28 | -0.15 | -0.59 | 0.65 | 2.77 | 1.78 | 7.56 | 1.09 | 2.33 | -0.92
9 | CCOc1nccc2c1nc(-c1nonc1N)n2CC | 1.13 | 1.1 | 0.56 | 0.5 | 2.69 | 0.81 | 2.63 | 2.66 | 5.12 | 2.48
10 | NC(=O)c1cccc(Nc2nccc(Nc3cccc(F)c3)n2)c1 | 1.73 | 0.99 | 0.09 | 1.24 | 3.33 | 2.07 | 4.6 | 0.92 | 5.16 | 0.62
11 | COc1cc(Nc2nccc(-c3cnn4ncccc34)n2)cc(OC)c1 | 39.3 | 3.02 | 34.9 | 69.1 | 91.3 | 54.5 | 110 | 63.6 | 90 | 34.6
12 | Cc1ccc(NC(=O)CC2CC2)cc1-c1ccc(C(=O)NCC2CC2)cc1 | 2.91 | 0.5 | 2.08 | -0.23 | 0.76 | -1.15 | -1.13 | 1.18 | 2.92 | 1.73
13 | Cc1cc(O)cc(C)c1/C=C/c1cncc(C(=O)N(C)C)c1 | 3.24 | 0.86 | -0.84 | 1.02 | 5.98 | 2.51 | 0.67 | 1.36 | 4.91 | 1.4
14 | CCn1c(-c2nonc2N)nc2ccc(F)cc21 | 5.68 | 5.66 | 3.59 | 0.74 | 1.27 | 1.3 | 7.59 | 3.91 | 5.8 | 3.47
15 | Nc1nccc(-c2c(-c3ccc(F)cc3)ncn2CCCN2CCOCC2)n1 | 4.12 | 3.31 | 6.54 | 0.36 | 2.84 | 1.82 | -4.06 | 2.73 | 2.71 | 4.59
16 | CCn1c(-c2nonc2N)nc2c(C#CC(C)(C)O)nc(OCCNC)cc21 | 6.19 | 2.99 | 1.61 | 3.65 | 2.4 | 3.96 | 3.53 | 2.75 | 5.28 | -3.05
17 | N#Cc1cccc(Nc2nccc(-c3cnn4ncccc34)n2)c1 | 41.4 | 8.75 | 43 | 83.8 | 89.2 | 89.8 | 121 | 82.3 | 87.2 | 76.7
